One test deals with NUDT18. Description: pooled miR-30 sensor sort-seq; sequence = guide strand. To be noted: shRNA.
Consider TTACTCAGCAACGTGCTCCTCC, for which the sensor-assay potency score (higher = more potent) worked out at 0.514.
On the same count and under the same terms, next, TTGATCTCCACCACCAAGTGGT: 0.0788; ATCACTGTGATCTCGGCCCAGG: -0.975.

The target of the next test is NUDT8. Described as above. The following applies: shRNA.
TTTGCGGATCATACACAGGCCG registered a sensor-assay potency score (higher = more potent) of -0.907.
Turning to TACAGCAGCGCCGGCACCCCAC, the sensor-assay potency score (higher = more potent) was -1.1.
On the same count and under the same terms, then TGTGCACCACATCTTGGTCAGC, with -0.734; and ACCACATCTTGGTCAGCCGGGT, with -1.55.
On the same count and under the same terms, next, TTGCGGATCATACACAGGCCGC: -1.79.
Still for that read-out and setting: next, TTGGTCAGCCGGGTCGCACTTG: -1.16; TGGTCAGCCGGGTCGCACTTGC: -1.47; TGGGAAACTGACGTCGCCCTTG: -0.952.
Turning to TCAGCCGGGTCGCACTTGCCGC, the sensor-assay potency score (higher = more potent) was -1.59.
Still for that read-out and setting: next, TACACCAGCAAGCACTGGCACC: -1.4; ATCTTGGTCAGCCGGGTCGCAC: -1.97.
On the same count and under the same terms, next, TTGTGCCTCCCGGTCAGGCGGC: -1.45.

In the next test the target is NUP188. The test is described as above. To be noted: shRNA.
Turning to TTTTCTTGTCCAGCTCTCCAAG, the sensor-assay potency score (higher = more potent) was -0.925.
Same read-out and setting: then TTACACAGGGTACAAGTCCTTG, with -0.672; and TATTGGTCTGCCTACTACCAAA, with -1.79.
Still for that read-out and setting: then TACTCTAACAAGGAGGTGCAGC, with -0.568; and TTGCTCTTTAAACATCTTGGTT, with -0.993.
Still for that read-out and setting: next, TAGAACAGCAATGAGGTTGTTT: 0.0605.
TAATGCTGCAGCATCTTTCGAC showed a sensor-assay potency score (higher = more potent) of -0.404.
Still for that read-out and setting: next, TAACTCTCTCTTCCACTGCCGG: -0.922; TACTACATAGTATATCTCCAAG: -1.14.
The same measure, in the same setting: then TAGGTGTCTGTGCTGTGCCGTT, with -0.606.
In turn, TATCGCATGAATCAGCTCCAAG yielded a sensor-assay potency score (higher = more potent) of -1.05.
TATTGATAACTGTCTGTCCTGC showed a sensor-assay potency score (higher = more potent) of -0.496.

Another test has as its target NUP214. Described as above. To be noted: shRNA.
Take TAAAGTTCACAAATATCTCTGG: the sensor-assay potency score (higher = more potent) was 0.255.
On the same count and under the same terms, next, TTGACTTTGACAGCAGAGGTTG: -0.446.
Still for that read-out and setting: then TTTGTTGGGATCATCTCCGGGT, with -0.0183.
The sequence TTTATCAACTATTTTGTTGGGA displayed a sensor-assay potency score (higher = more potent) of 1.13.
Same read-out and setting: next, TAATGATGCTGTCTCTCCGTGC: -0.651; TTTGTTGGACACAGCAAGCAGA: -0.715; TAACTCTTCCAACTCCTTCTGA: -0.0589.
As for TTTTGTTGGGATCATCTCCGGG, the sensor-assay potency score (higher = more potent) is -0.302.
Take TTATCAACTATTTTGTTGGGAT: the sensor-assay potency score (higher = more potent) amounted to 0.33.
TAGAACATCATTCACATCTTGG displayed a sensor-assay potency score (higher = more potent) of -0.0154.
TAATCTGATCACTTTGTCGAGC: the sensor-assay potency score (higher = more potent) is -0.175.
As to TTTAGTAGGAAAAATCTGCAAG, the sensor-assay potency score (higher = more potent) was -0.492.

(Values after the OligoGym collection.)
Also: reference of the scale not given here.
